# Assay results as given in PubChem BioAssay (NCI).
# The panel holds about 83,000 compounds, 20% with a hit somewhere; the sample as a whole holds those more often.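 Activity criterion: percent growth below 10, measured after cells in 96-well plates were exposed to a single compound concentration for 48 hours.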 Unmarked numbers belong to inactive results. Calls of active or inactive are those of the source.
# System: HL-60(TB) leukemia
# Experiment: NCI-60 one-dose screen, 48 h (100 = growth as untreated, 0 = no growth, -100 = all killed)
# Conditions: 10 µM unless noted
row,Compound,growth
1,CCCN1C(=O)N(CCC)C2C1NC(=S)N2/N=C/C=C/c1ccccc1OC (stereo not given),-42.1% (active)
2,Clc1ccc2c(c1)nnn1c3ncccc3c(Br)c21,113%
3,CCOC(=O)CN1CCC(C(=O)OCC)CC1,116%
4,CCOC(=O)c1cc2c(n1Cc1cc(OC)cc(OC)c1)-c1oncc1CCC2,5.41% (active)
5,CN1C(=O)/C(=C/c2ccc(C(=O)Nc3ncc(Cc4cccc(C(F)(F)F)c4)s3)cc2)SC1=S,43.3%
6,COc1ccc(-c2[nH]c3ccccc3c2/C=C(\C#N)S(=O)(=O)c2ccccc2)cc1,-28.4% (active)
7,Cc1ccc(C)c(NC(=O)c2sc3c(=O)[nH]cnc3c2C)c1,65.4%
8,Cn1cc(-c2csc(-c3c[nH]c4ccc(F)cc34)n2)c2cnccc21,-59.4% (active)
9,COc1ccc(OC)c(-c2c(C#N)c(-c3ccco3)nc3c2c(-c2ccccc2)nn3-c2ccccc2)c1,105%
10,O=C1NCCc2c1noc2-c1ccccc1,102%
11,CCOP(=O)(O)OP(=O)(O)OCC,94.1%
12,NC(=O)N/N=C\c1ccco1,102%
13,O=C1OCC2=C1C(c1cccc(F)c1)c1cc3c(cc1N2CCO)CCC3 (stereo not given),-29.8% (active)
14,CC(=O)c1cc2c(N)c(C(=O)Nc3cccc4c3OCCO4)sc2nc1C,86.8%
15,CN1CCN(c2cc(F)c(NC3=C(Cl)C(=O)c4ncccc4C3=O)c(F)c2)CC1,-26.4% (active)
16,COc1ccc(-c2nc(SCC(=O)Nc3nc4ccc(C)cc4s3)[nH]c(=O)c2C#N)cc1OC,105%
17,CCCCOC(=O)c1ccc(NC(=O)CCl)cc1,25.3%
18,O=C1NC(=O)C(Cc2ccccc2)(Cc2ccccc2)N1,122%
19,Cc1ccc2sc3c(NCCCN)nc4ccccc4c3c(=O)c2c1,-27.1% (active)
20,O=C(O)c1cccc([N+](=O)[O-])c1,107%

row,Compound,growth
1,C[C@H]1C(=O)N2c3ccccc3[C@@]3(O)C[C@@H](n4cnc5ccccc5c4=O)C(=O)N1[C@@H]23,64.6%
2,O=[n+]1ccn([O-])c2ccccc21,118%
3,COc1cc(/C=C2\COc3ccc(O)cc3C2=O)cc(OC)c1,18.4%
4,CC(C)(C)c1ccc([I+]c2ccc(C(C)(C)C)cc2)cc1,-38.7% (active)
5,Cc1nn2c(/C=C3/C(=O)Nc4cc(Cl)ccc43)c(-c3ccccc3)nc2s1,32.2%
6,OC(c1ccccc1)c1nnc(SCc2ccccc2)n1Cc1ccccc1 (stereo not given),112%
7,CCCCCCCCCCCCCCCCOc1ccc(S(=O)(=O)N(C)C)cc1[N+](=O)[O-],110%
8,COc1cc2c(cc1-c1c(C)noc1C)ncc1nc(C3CCOCC3)n(C3CCC(OC(F)F)CC3)c12 (stereo not given),7.23% (active)
9,O=S(=O)(c1ccccc1)n1ccc(-c2ccc3c(c2)CCO3)n1,109%
10,O=C1Nc2ccccc2/C1=C/c1ccc[nH]1,103%
11,O=C(CBr)OCc1ccc([N+](=O)[O-])o1,118%
12,COc1ccc2c(c1)c(-c1noc(C(=O)c3cn(C)c4ncc(Br)cc34)n1)cn2C,98.2%
13,O=[N+]([O-])/C(=C/C=C/c1ccccc1)c1ccccc1,-2.71% (active)
14,CCOc1nc(-c2ccccc2)cc2c(O)c(C(=O)NCCCO)[nH]c(=O)c12,177%
15,O=C(Cn1nncc1CN1C(=O)CSC1=O)Nc1ccc(F)cc1,100%
16,O=[N+]([O-])c1ccc(N=Nc2c(NNc3ccc([N+](=O)[O-])cn3)cc(S(=O)(=O)O)c3ccccc23)nc1,94.9%
17,CNC(=O)c1cc(Oc2ccc3nc(NC(=O)Nc4ccc(C(F)(F)F)cc4)sc3c2)ccn1,120%
18,O=C(N=c1n(-c2ccccc2)nc2n1CCN2C1=NCCN1)c1ccc(Cl)cc1,95.8%
19,CC(C)c1ccc2c(c1)CC[C@H]1[C@](C)(C(=O)OCC#CCN3CCCC3)CCC[C@]21C,55.5%
20,Cc1nc2cc(Nc3nc(Cl)nc(Nc4ccc(F)cc4)n3)ccc2n1Cc1ccccc1,53.2%
